Source: PubChem
Most compounds without a hit are left out; they make up all but 2.1% or so of the library.
Mito fusion act: mitochondrial division inhibition or fusion activation. Potency, µM (series often up to 46.1 µM), most hits filed as activators. AID 485298. hit rate 0.23% among 320,000. S. cerevisiae fusion-defective mutant growth rescue, CellTiterGlo 48 h; also: nearly all actives have a fitted effect of over 45% in size
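Temperature-sensitive fusion-defective S. cerevisiae (e.g. fzo1-1, mgm1-5) were grown with compound in YPEG medium (3% ethanol, 3% glycerol) for 48 hours at 37C. Growth rescue was measured as viability by CellTiterGlo luminescence after 10 minutes at ambient.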
TDP43 rescue: rescues yeast growth from TDP-43 toxicity; hit rate 1.8% among 410,000; Potency, µM (top dose mostly 46.1 µM), most hits filed as activators; TDP-43 expressing yeast growth rescue, BacTiter-Glo, 24 h; also: nearly all actives have a fitted effect of over 50% in size
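Cell-based yeast growth screen: TDP-43 expression induced in galactose, inoculum OD600=0.02 after raffinose pregrowth to mid-log. Read-out BacTiter-Glo luminescence at 24 hr, 30 deg C; inhibition of toxicity seen as signal increase.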
Abeta rescue: compounds reversing amyloid beta toxicity in yeast; AID 1347071; hit rate 0.063% among 410,000; yeast expressing A-beta42, growth rescue, OD600, 48 h; response scale: 0% DMSO, 100% iron-clioquinol control; Potency, µM (series often up to 46.1 µM), most hits filed as activators; also: nearly all actives have a fitted effect of over 55% in size
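Growth rescue measured by 600 nm absorbance after 48 h yeast culture at 30 C with compound. Values normalized between DMSO and an equimolar ferric chloride plus clioquinol control.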
aSyn rescue: inhibitors of alpha-synuclein toxicity in yeast; hit rate 0.14% among 370,000; Yeast expressing alpha-synuclein, growth rescue, BacTiter-Glo, 24 h; Potency, µM (series often up to 46.1 µM), usual class: activators; AID 652106; also: nearly all actives have a fitted effect of over 65% in size
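Readout is rescue of growth in alpha-synuclein-expressing yeast, so inhibitors of toxicity appear as activators. Growth after 24 hr at 30 deg C in galactose medium is quantified by luminescence.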
Glioma ERSR ind: induces the endoplasmic reticulum stress response in human glioma cells. U87-MG GRP78 promoter luciferase reporter, 16 h. Potency, µM, most hits filed as activators. hit rate 0.02% among 420,000. AID 602332; also: series mostly up to about 76 µM; nearly all actives have a fitted effect of over 35% in size
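ERSR induction read as luciferase luminescence (Bright-Glo, 10 min at room temperature) in stably transfected human U87-MG glioma cells exposed to compounds for 16 h, using GRP78 as sensor.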
AT treatment: potential ataxia-telangiectasia treatment; F2112 A-T fibroblasts, KAP-1 phosphorylation AlphaLISA; neocarzinostatin DNA damage 30 min before lysis; Potency, µM (titrated, usually from 57.5 µM), usual class: activators; hit rate 0.19% among 320,000; AID 485349; also: nearly all actives have a fitted effect of over 45% in size
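ATM-like activity read as KAP-1 phosphorylation via AlphaLISA donor/acceptor antibody pairs after lysis and 6 hr at 25C. Cells were ATM-null patient fibroblasts (F2112, hTERT), dosed 60 min, then exposed to the DSB inducer NCS for 30 min.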
Hits are given with their value; ! = not confirmed by another sample. Calls follow the shape of the dose curve; as a rule, active = well fitted curve in the direction sought with a large enough effect; inconclusive = small, poorly fitted or top-dose-only effect, or another doubt; inactive = no such curve, though single readings can be large; an effect the other way counts as inactive or inconclusive.

Screening Cc1c(C(=O)N2CCN(c3ccccn3)CC2)cccc1[N+](=O)[O-] returned Mito fusion act inactive, TDP43 rescue inactive, Abeta rescue inactive, aSyn rescue inactive, Glioma ERSR ind inactive and AT treatment inactive.
`O=C(c1ccc(CS(=O)Cc2ccccc2Cl)o1)N1CCN(c2cccc(Cl)c2)CC1` (stereo unspecified) gave Mito fusion act 35µM, TDP43 rescue inactive, Abeta rescue inactive, aSyn rescue inconclusive, Glioma ERSR ind inactive and AT treatment inactive.
Screening CCCN(C(=O)c1ccco1)c1nnc(-c2ccccc2C)s1 returned Mito fusion act inactive, TDP43 rescue 13µM, Abeta rescue inactive, aSyn rescue inactive, Glioma ERSR ind inactive and AT treatment inconclusive.
For Fc1ccc(CSc2nnc(-c3ccccn3)o2)cc1 the results were Mito fusion act inactive, TDP43 rescue 13µM, Abeta rescue inactive, aSyn rescue inactive, Glioma ERSR ind inactive and AT treatment inactive.
For Cc1ccc(CN2C[C@@H](Sc3nc(C)cc(C)n3)C[C@H]2C(=O)N2CCN(c3ccccc3F)CC2)cc1 the results were Glioma ERSR ind inactive.
`COc1ccc(OCC(=O)N(Cc2cccc(OC)c2)C2CCS(=O)(=O)C2)cc1` (stereo unspecified) gave TDP43 rescue inactive, Abeta rescue inactive and Glioma ERSR ind inactive.
For CCCCCCCCc1nc(=S)[nH][nH]1 the results were Mito fusion act inactive, TDP43 rescue 13µM, Abeta rescue inactive, aSyn rescue inactive, Glioma ERSR ind inactive and AT treatment inactive.
Screening CC1CN(CCC(=O)N2CCCC(C(=O)c3nccn3C)C2)Cc2cc(Cl)ccc2O1 (stereo unspecified) returned Glioma ERSR ind inactive.
For N#Cc1cnc(SCC(=O)c2ccccc2)nc1N the results were Mito fusion act inactive, TDP43 rescue inactive, Abeta rescue inactive, aSyn rescue inactive, Glioma ERSR ind inactive and AT treatment inactive.
`COC(=O)[C@@H]1CCCN1C(=O)c1c(OC)cc(=O)n2c1CCN(Cc1cc(OC)ccc1F)CC2` gave Glioma ERSR ind inactive.
Screening Cc1c(C(=O)Nc2cccc(F)c2)cnn1-c1ccccc1 returned Mito fusion act inactive, TDP43 rescue 10µM, Abeta rescue inactive, aSyn rescue inactive, Glioma ERSR ind inactive and AT treatment inactive.
`O=c1c2ccccc2ncn1CCCSc1ccccc1` gave Mito fusion act inactive, TDP43 rescue 12.6µM, Abeta rescue inactive, aSyn rescue inactive, Glioma ERSR ind inactive and AT treatment inactive.
Screening Cc1cccc(-c2nc(CSCC(=O)NCCc3ccc(Cl)cc3)c(C)o2)c1 returned TDP43 rescue 25µM, Abeta rescue inactive and Glioma ERSR ind inactive.
CCc1ccc(OCC(=O)NCCc2ccc3c(c2)OCCO3)cc1 was read as Mito fusion act inactive, TDP43 rescue 32µM, Abeta rescue inactive, aSyn rescue inactive, Glioma ERSR ind inactive and AT treatment inactive.
For CN(C)c1ccc2nc3ccc(=[N+](C)C)cc-3sc2c1 the results were Mito fusion act inactive, TDP43 rescue inactive, Abeta rescue inactive, aSyn rescue inactive, Glioma ERSR ind inactive and AT treatment 11µM.
For CCN(Cc1ccccc1)S(=O)(=O)c1ccc(C(=O)Nc2nnc(C)o2)cc1 the results were Mito fusion act inactive, TDP43 rescue inconclusive, Abeta rescue inconclusive, aSyn rescue inconclusive, Glioma ERSR ind inactive and AT treatment inactive.
`COc1cc2nc(N3CCCC(O)C3)c(CNCc3ccccc3C(F)(F)F)cc2c(OC)c1OC` (stereo unspecified) gave Glioma ERSR ind inactive.
`Cc1ccc(Cl)cc1N(C)C(=O)c1sc2nc3n(c(=O)c2c1C)CCCC3` gave TDP43 rescue 20µM, Abeta rescue inactive and Glioma ERSR ind inactive.
c1ccc(NC2=NCCN2CCCC2CCCCC2)cc1 was read as Mito fusion act inactive, TDP43 rescue inactive, Abeta rescue inactive, aSyn rescue 16µM, Glioma ERSR ind inactive and AT treatment inactive.
Screening COc1ccc(N)c2c1C(=O)c1ccccc1C2=O returned Mito fusion act inactive, TDP43 rescue inactive, Abeta rescue inactive, aSyn rescue inactive, Glioma ERSR ind inactive and AT treatment inactive.
COC(=O)[C@@H]1CCCN1C(=O)c1c(OC)cc(=O)n2c1CCN(Cc1ccc3c(c1)CCO3)CC2 was read as Glioma ERSR ind inactive.
COc1ccc(OCC(=O)Nc2nc3c(s2)CCCC3)cc1 was read as Mito fusion act inactive, TDP43 rescue inconclusive, Abeta rescue inactive, aSyn rescue inactive, Glioma ERSR ind inactive and AT treatment inactive.
Screening C[C@]12CC[C@@H]3c4ccc(O)cc4CC[C@H]3[C@@H]1CC[C@@H]2O returned Mito fusion act 23µM!, TDP43 rescue inconclusive, Abeta rescue inactive, aSyn rescue inactive, Glioma ERSR ind inactive and AT treatment inactive.
Screening CC(C)(C)n1ncc2c(=O)n(Cc3ccc(C#N)cc3)cnc21 returned Glioma ERSR ind inactive.
CCCS(=O)(=O)NCCc1cc2c(C)ccc(C)c2[nH]c1=O was read as Mito fusion act inactive, TDP43 rescue 4.5µM, Abeta rescue inactive, aSyn rescue inactive, Glioma ERSR ind inactive and AT treatment inactive.
Screening COC(=O)c1ccc(CNC(=O)COC(=O)CC23CC4CC(CC(Br)(C4)C2)C3)cc1 returned Mito fusion act inactive, TDP43 rescue inactive, Abeta rescue inactive, aSyn rescue inactive, Glioma ERSR ind inactive and AT treatment inactive.
`COc1ccccc1C(=O)N(Cc1cc2cccc(C)c2nc1N1CCC(O)CC1)C1CC1` gave Glioma ERSR ind inactive.
Cc1ccc(NCc2cccn2-c2nnc(N3CCC(C(=O)NCCc4ccc(Cl)cc4)CC3)s2)cc1 was read as TDP43 rescue 35µM and Abeta rescue inconclusive.
`COc1ccc(NC(=O)Nc2nc3c(s2)CCCC3)cc1` gave Mito fusion act inactive, TDP43 rescue 14µM, Abeta rescue inactive, aSyn rescue 13µM, Glioma ERSR ind inactive and AT treatment inactive.
`COC(=O)c1cc2sc(C)cc2n1Cc1cccc(OC)c1` gave TDP43 rescue inactive and Abeta rescue inactive.
Screening COc1ccc(S(=O)(=O)Nc2cc(C)on2)cc1 returned Mito fusion act inactive, TDP43 rescue inactive, Abeta rescue inactive, aSyn rescue inactive, Glioma ERSR ind inactive and AT treatment inactive.
`CCOC(=O)CSc1nc2cc3c(cc2c(=O)n1CCCC(=O)NCCc1ccc(OC)c(OC)c1)OCO3` gave TDP43 rescue inactive, Abeta rescue inactive and Glioma ERSR ind inactive.
